# Measurements reported in paper PMC4336329 (PLoS ONE, 2015).
# Out of some 310,000 compounds screened, about 2,200 (0.71%) showed an effect of 50% or more. Effects have a minus sign here. The entries come from a sample that favours strong results as a whole.
# Biological target: human ether-à-go-go-related gene (hERG) potassium channel (human, UniProt Q12809)
# Assay: primary screen, population patch clamp on CHO cells stably expressing hERG; higher = less effect of the substance
# Chain of human ether-à-go-go-related gene (hERG) potassium channel (Q12809 whole entry, looked up): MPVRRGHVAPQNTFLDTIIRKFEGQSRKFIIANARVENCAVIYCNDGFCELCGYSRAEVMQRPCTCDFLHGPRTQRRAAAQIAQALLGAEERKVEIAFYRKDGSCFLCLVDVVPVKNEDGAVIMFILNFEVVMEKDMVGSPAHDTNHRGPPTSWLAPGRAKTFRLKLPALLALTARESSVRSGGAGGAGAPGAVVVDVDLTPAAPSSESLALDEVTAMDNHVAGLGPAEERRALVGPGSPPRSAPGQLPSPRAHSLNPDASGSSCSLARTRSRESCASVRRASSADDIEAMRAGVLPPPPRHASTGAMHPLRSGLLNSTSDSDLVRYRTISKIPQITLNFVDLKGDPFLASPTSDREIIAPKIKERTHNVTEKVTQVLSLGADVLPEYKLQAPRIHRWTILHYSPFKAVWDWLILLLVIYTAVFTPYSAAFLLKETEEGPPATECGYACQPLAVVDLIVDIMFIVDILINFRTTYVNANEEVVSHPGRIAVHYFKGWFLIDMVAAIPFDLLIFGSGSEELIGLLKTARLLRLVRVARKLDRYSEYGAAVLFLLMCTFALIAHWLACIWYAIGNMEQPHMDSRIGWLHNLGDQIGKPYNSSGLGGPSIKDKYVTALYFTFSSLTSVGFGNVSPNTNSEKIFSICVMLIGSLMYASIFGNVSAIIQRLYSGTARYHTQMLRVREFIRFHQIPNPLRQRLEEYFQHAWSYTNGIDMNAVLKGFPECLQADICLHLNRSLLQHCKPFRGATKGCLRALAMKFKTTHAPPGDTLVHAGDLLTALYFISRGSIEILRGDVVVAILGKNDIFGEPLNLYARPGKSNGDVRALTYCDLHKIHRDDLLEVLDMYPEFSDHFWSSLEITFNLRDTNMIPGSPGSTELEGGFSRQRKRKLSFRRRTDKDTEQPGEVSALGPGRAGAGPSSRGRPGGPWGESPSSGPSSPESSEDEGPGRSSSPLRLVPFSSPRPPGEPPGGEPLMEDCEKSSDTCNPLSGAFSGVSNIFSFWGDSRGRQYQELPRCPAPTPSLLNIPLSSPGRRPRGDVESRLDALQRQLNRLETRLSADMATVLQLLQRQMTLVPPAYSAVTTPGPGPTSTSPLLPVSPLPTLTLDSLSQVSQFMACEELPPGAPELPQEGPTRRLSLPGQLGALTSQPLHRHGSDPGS
row,SMILES,"hERG current change (%, negative = inhibition) at 1uM [%]"
1,FC(F)Oc1ccc(-n2cc(-c3ccc(Cl)cc3)[n+]3c2CCCCC3)cc1.[Br-],-45.2
2,Cl.NS(=O)(=O)c1ccc(CCNCc2ccccc2OCc2ccc(Cl)cc2)cc1,-70.5
3,Cc1cc(C(=O)N2CCN(c3ccc([N+](=O)[O-])cc3)CC2)co1,-64.7
4,O=C(c1sc2cc(Cl)ccc2c1Cl)N1CCN(CCc2ccccn2)CC1,-36.6
5,O=C(CP(=O)(c1ccccc1)c1ccccc1)N1CCCCC1,6.28
6,O=C(CN1CCN(C/C=C/c2ccccc2)CC1)NCc1ccccc1,-53.6
7,CC1CCN(CCCCOc2ccc(C(=O)c3ccccc3)cc2)CC1.O=C(O)C(=O)O,-72.4
8,Cc1cccc(Nc2nc(N)nc(CN3CCN(Cc4ccc5c(c4)OCO5)CC3)n2)c1,-74.3
9,Cc1nn(C(C)C(=O)Nc2ccc(Cl)cn2)c(C)c1[N+](=O)[O-] (stereo not shown),2.84
10,CCN1CCN(C(c2ccc(OC)cc2)c2nnnn2Cc2ccc3c(c2)OCO3)CC1.Cl (stereo not shown),-17.4
11,CC(C)Cc1ccc(C(C)C(=N)N)cc1.Cl (stereo not shown),10.2
12,CS(=O)(=O)N(Cc1ccco1)CC(O)Cn1c2ccccc2c2ccccc21 (stereo not shown),15
13,O=C(Cn1cc(/C=C\[N+](=O)[O-])c2ccccc21)Nc1ccccc1,8.45
14,CCC(O)(CCN1CCCCC1)c1ccccc1 (stereo not shown),3.27
15,NCCCC[C@H]1CN=C(N)N1CCc1cccc2ccccc12,9.97
16,COc1nnc(-c2ccc(C)c(S(N)(=O)=O)c2)c2ccccc12,3.63
17,O=C1CC(=C2c3ccccc3-c3ccccc32)C(=O)N1CCN1CCN(c2cccc(Cl)c2)CC1,7.4
18,CCOC(=O)C1(Cc2cccc(F)c2)CCN(Cc2cn(CC)nc2C)CC1,-6.14
19,O=C(Nc1ccnn1C1CCN(Cc2ccccn2)CC1)c1cccc(F)c1,6.56
20,COc1ccc(N2CCN(c3nc(=S)n(-c4ccccc4)c(C)c3C(C)=O)CC2)cc1,10.2
21,COc1cccc(CN2CC(C(=O)NCCCCc3ccccn3)CCC2=O)c1 (stereo not shown),7.17
22,Cc1ccc2c(c1)N(C(=O)CCC(=O)NCCCN1CCOCC1)CCO2,13.9
23,C=CCNC(=S)/C(=C(\[O-])c1ccc(Cl)cc1)[n+]1ccccc1,11.2

row,SMILES,"hERG current change (%, negative = inhibition) at 1uM [%]"
1,CCOc1ccc(-c2cn3ccccc3n2)cc1,-1.48
2,Cc1cc(C)c2nc(C(F)(F)F)nc(NCCCN3CCOCC3)c2c1,9.96
3,O=c1[nH]c2ccccc2n1CCCN1CCC(n2c(=O)[nH]c3cc(Cl)ccc32)CC1,-46.8
4,Fc1cccc(Cc2noc(CN3CCC(c4ccncc4)CC3)n2)c1,-1.98
5,Cc1ccc(OCC(=O)Nc2ccc3c(c2)nc(CCN2CCCCC2)n3C)cc1,-60
6,CCN(CC)CCCn1c(SCC(=O)Nc2cccc(F)c2)nnc1-c1ccoc1C,-63
7,CCCCCCCCCCOC(=O)Cn1c(COc2ccc(C)cc2)[n+](C)c2ccccc21.[Cl-],-56.5
8,OCC1(CCOc2ccccc2)CCN(Cc2ccc3c(c2)OCCO3)CC1,-31.2
9,COc1ccc(OC)c(C(=O)CSc2nnc(Cc3cccs3)n2CCc2ccccc2)c1,-6.84
10,Cc1ccc(-c2nnc3n2N=C(c2ccc(Br)cc2)CS3)cc1,4.56
11,Cc1cccc(N(C(=O)c2nsc(Cl)c2Cl)C(C(=O)NC2CCCC2)c2ccc(O)cc2)c1C (stereo not shown),10.1
12,Cc1ccc(OCC(=O)N2CCC3(CC2)CC(=O)c2ccccc2O3)cc1,-49
13,CC(C)CCn1c(CN2CCN(Cc3ccccc3)CC2)nc2c1c(=O)[nH]c(=O)n2C,-2.51
14,CCOC(=O)N1CCc2c(sc(NC(=O)CN3CCOCC3)c2C(=O)Nc2ccccc2)C1,-31.9
15,NC(=O)c1ccccc1NC(=O)CN1CCN(Cc2ccc(Cl)cc2Cl)CC1,-75.8
16,COc1ccc(CCc2nc(-c3cccs3)no2)cc1,5.28
17,O=C(CN1CCN(Cc2ccccc2)CC1)Nc1ccc(Cl)cn1,-70
18,CCCCN(C)C(=O)C1CCN(Cc2ccccn2)CC1.O=C(O)C(=O)O,6.35
19,CC1C(=O)CC(c2ccccc2)NC1c1ccccc1 (stereo not shown),3.38
20,Cc1ccc(N2C(=O)CC(N3CCN(c4ccccn4)CC3)C2=O)cc1 (stereo not shown),-8.68
21,Cc1nn(CC(=O)c2cccc(Cl)c2)c(C)c1[N+](=O)[O-],6.41
22,CCOc1ccc(NS(=O)(=O)c2ccc(C(=O)NCC3(N(C)C)CCCCC3)cc2)cc1,6.85
23,COC(=O)c1[nH]c2ccccc2c1NC(=O)CN1CCN(Cc2ccc3c(c2)OCO3)CC1,-70.3

row,SMILES,"hERG current change (%, negative = inhibition) at 1uM [%]"
1,Fc1ccc(C(c2nnnn2Cc2cccs2)N2CCN(C3CCCCC3)CC2)cc1 (stereo not shown),-46.6
2,Nc1[nH]c(N=NC(=O)c2ccccc2)c2ccccc12,10.1
3,COc1ccc(Nc2nc(N3CCN(C)CC3)nc3ccccc23)c(OC)c1,-76.6
4,CC(NCC(=O)Nc1ccccc1C(=O)NC1CC1)c1ccc(F)cc1F (stereo not shown),1.42
5,Cc1c(C(=O)N2CCC(N3CCSCC3)CC2)oc2c(F)cccc12,2.81
6,C=CCOc1cccc(C2/C(=C(/O)c3ccc(F)cc3)C(=O)C(=O)N2CCN2CCOCC2)c1 (stereo not shown),12.9
7,CCOc1cc(S(=O)(=O)N2CCN(CC)CC2)ccc1Cl,6.75
8,COc1ccc(C(=O)NC2CC2)cc1OC1CCN(Cc2cc(C)c(C)cc2C)CC1,-74.1
9,CCN(CC)CCSc1nnc2c3cc(C)ccc3n(Cc3ccccc3)c2n1,-81.6
10,O=C(Nc1cccc(C(F)(F)F)c1)c1csc(-c2ccncc2)n1,-82.4
11,COc1ccc(C(=O)CN2CCN(S(=O)(=O)c3cccc([N+](=O)[O-])c3)CC2)cc1OC,3.44
12,CCOc1ccc(CCNC(=O)/C=C/c2ccco2)cc1OCC,-170
13,CCOC(=O)N1CCC(N2CCCC(C(=O)c3cccc(OC(C)C)c3)C2)CC1 (stereo not shown),-61.3
14,CCn1cc(C(=O)NCCCN2CCCCCC2)c(=O)c2cc(S(=O)(=O)N3CCc4ccccc4C3)ccc21,-24.5
15,COc1cccc(CNC(=O)c2cc(C3CC3)nc3c2cnn3C(C)C)c1,-0.644
16,CC(NC(=O)c1cccnc1)C(c1cccs1)N1CCN(C)CC1 (stereo not shown),8.63
17,COc1cc(/C=N/Nc2nc3ccccc3[nH]2)cc(Br)c1OCC(=O)N(C)C,0.153
18,CSc1ccc(C(=O)C2CCCN(CCCn3cccn3)C2)cc1 (stereo not shown),-78.3
19,Cc1ccc(NC(=O)CCn2c(=S)oc3ccccc32)cc1,11
20,Cc1cc(NC(=O)c2ccc3c(c2)C(=O)N(C)C3=O)no1,16.4
21,CC(C(=O)N1CCN(c2ccccc2)CC1)c1ccc([N+](=O)[O-])cc1 (stereo not shown),-12.2
22,COc1ccc(S(=O)(=O)N2CCOCC2)cc1NC(=O)c1ccc(-n2nc(C)cc2C)cc1,6.25
23,COc1cc(C(=O)N2CCN(C/C=C/c3ccccc3)CC2)cc(OC)c1OC,-2.2

row,SMILES,"hERG current change (%, negative = inhibition) at 1uM [%]"
1,O=C(CN1CCN(CC(=O)Nc2ccc3c(c2)OCO3)CC1)Nc1ccc(F)cc1,-83.5
2,CCOc1cccc(CN2CCC(n3nccc3NC(=O)c3ccc4c(c3)OCO4)CC2)c1,-1.26
3,N#Cc1ccccc1OCCCNC1CCCC1.O=C(O)C(=O)O,2.23
4,O=S(=O)(Nc1cccc(-c2ccc(N3CCCCCC3)nn2)c1)c1cccc(F)c1,14.3
5,COc1ccc(CC(=O)Nc2c(C(=O)N3CCN(c4ncccn4)CC3)oc3ccccc23)cc1,-21.4
6,CCOC(=O)N1CCN(CC(=O)Nc2ccc([N+](=O)[O-])cc2C(=O)Nc2ccccc2F)CC1,-5.13
7,CCN(C(=O)CSc1nc2cc(C(=O)OC)ccc2c(=O)n1Cc1ccco1)c1cccc(C)c1,7.87
8,Cc1cc([N+](=O)[O-])ccc1NC(=O)Nc1ccccc1F,13
9,Cc1nn(C)c(Cl)c1CN1CCCC(C(=O)Nc2cccc(-n3cccn3)c2)C1 (stereo not shown),-3.6
10,CC(=O)c1ccc(N2CCN(S(=O)(=O)c3csc(C(N)=O)c3)CC2)cc1,-14.2
11,c1ccc(-n2c(-c3ccco3)nnc2-c2ccco2)cc1,5.9
12,N#Cc1nc(COc2ccc(F)cc2)oc1N1CCN(Cc2ccccc2)CC1,-51
13,O=C1C2CCCCN2C(=O)N1CCCCN1CCN(c2ccc(F)cc2)CC1 (stereo not shown),-7.05
14,CCN(CC)c1ccc(CN2CCC(C(=O)NCc3ccc(C)cc3)CC2)cc1.O=C(O)C(=O)O,-13.2
15,O=C(c1cccnc1NCc1ccc(F)cc1)N1CCOCC1,5.16
16,CCc1cc(C(=O)N/N=C/c2ccc(O)cc2)c2ccccc2n1,9.78
17,COc1ccccc1NC(=O)CN1CCN(CC(=O)Nc2ccc(OC)c(OC)c2)CC1,12
18,O=C(CN1CCN(Cc2ccccc2)CC1)Nc1ccc(Br)cc1,-48.3
19,O=C(CSc1ccc2nnc(-c3ccncc3)n2n1)NCc1ccco1,-7.28
20,O=C(NCCN1C(=O)C2C3C=CC(C3)C2C1=O)Nc1ccccn1 (stereo not shown),5.7
21,Cc1cc(C)n(-c2nnc(N3CCN(c4ccccc4)CC3)nn2)n1,4.59
22,COc1ccc(CN2CCCC(C(=O)c3cccc(OC(C)C)c3)C2)cc1Cn1cccn1 (stereo not shown),-3.41
